Results as given in PubChem BioAssay (NCI).
“And” between values parts separate entries of the source, which are not always exact repeats. Equal values may be shown once. Compounds without any hit were thinned out: in the full panel of roughly 83,000, 20% have a hit.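 How to read the values: 0–100, growth inhibition (40 = 60% inhibited); 0, no net growth; -100 to 0, cell death (-40 = 40% of starting cells died; -100 = all dead).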 The source made the active and inactive calls. How the source made its calls: active means growth percent below 10; inactive means the rest.

What was measured:
Assay in all cases: NCI-60 one-dose screen, 48 h (100 = growth as untreated, 0 = no growth, -100 = all killed)
[1] = tested on: DU-145 prostate
[2] = tested on: K-562 leukemia
[3] = tested on: MALME-3M melanoma
[4] = tested on: MDA-MB-231 breast
[5] = tested on: RXF 393 renal
[6] = tested on: SF-268 CNS
[7] = tested on: SF-295 CNS
[8] = tested on: SF-539 CNS
[9] = tested on: UACC-257 melanoma
[10] = tested on: HCT-15 colon
[11] = tested on: HT29 colon
[12] = tested on: SNB-75 CNS
[13] = tested on: SNB-19 CNS
[14] = tested on: U251 CNS
[15] = tested on: PC-3 prostate
[16] = tested on: SK-MEL-5 melanoma
[17] = tested on: UACC-62 melanoma
[18] = tested on: LOX IMVI melanoma
[19] = tested on: SK-MEL-2 melanoma
[20] = tested on: EKVX NSCLC

Measured: growth

O=C(/C(=C/c1ccccc1)CBr)c1ccccc1
inactive: [1]; 10 µM 87.6% | [3]; 10 µM 77.5% | [4]; 10 µM 58.3% | [5]; 10 µM 71.7% | [6]; 10 µM 84.4% | [7]; 10 µM 95.1% | [8]; 10 µM 82.7% | [9]; 10 µM 73.9% | [10]; 10 µM 47% | [11]; 10 µM 83.7% | [12]; 10 µM 48.6% | [13]; 10 µM 90.9% | [14]; 10 µM 78.6% | [15]; 10 µM 74.8% | [16]; 10 µM 87.7% | [17]; 10 µM 72.7% | [18]; 10 µM 44.3% | [19]; 10 µM 93.4% | [20]; 10 µM 82.1%
active: [2]; 10 µM 9.75%

CCCCCCCCCCCCCCCCCN
inactive: [1]; 10 µM 114% | [2]; 10 µM 103% | [3]; 10 µM 98% | [4]; 10 µM 93% | [5]; 10 µM 98.7% | [6]; 10 µM 113% | [7]; 10 µM 99.1% | [8]; 10 µM 94.2% | [9]; 10 µM 99.2% | [10]; 10 µM 104% | [11]; 10 µM 98.9% | [12]; 10 µM 92.6% | [13]; 10 µM 102% | [14]; 10 µM 96.3% | [15]; 10 µM 92.3% | [16]; 10 µM 103% | [17]; 10 µM 102% | [18]; 10 µM 102% | [19]; 10 µM 110%

Nc1ccc2cc(Br)c3ccccc3c2c1
active: [5]; 10 µM 4.19%
inactive: [1]; 10 µM 61.8% | [2]; 10 µM 31.7% | [3]; 10 µM 97.8% | [6]; 10 µM 68.9% | [7]; 10 µM 21% | [8]; 10 µM 47.9% | [9]; 10 µM 90.1% | [10]; 10 µM 33.2% | [11]; 10 µM 87.9% | [12]; 10 µM 50% | [13]; 10 µM 56.3% | [14]; 10 µM 65.6% | [15]; 10 µM 65.2% | [16]; 10 µM 75.3% | [17]; 10 µM 73.8% | [19]; 10 µM 103% | [20]; 10 µM 31.3%

S=c1[nH]nc(Cc2ccccc2)c(=S)[nH]1
inactive: [1]; 10 µM 100% | [2]; 10 µM 94.6% | [3]; 10 µM 98.3% | [4]; 10 µM 113% | [5]; 10 µM 103% | [6]; 10 µM 90.3% | [7]; 10 µM 99.8% | [8]; 10 µM 102% | [9]; 10 µM 102% | [10]; 10 µM 102% | [11]; 10 µM 97.4% | [12]; 10 µM 92.8% | [13]; 10 µM 109% | [14]; 10 µM 100% | [15]; 10 µM 89.1% | [16]; 10 µM 110% | [17]; 10 µM 110% | [18]; 10 µM 94.4% | [19]; 10 µM 104% | [20]; 10 µM 97.8%

Cc1cnc(/C=N\NC(N)=S)c2cccc(N)c12
active: [1]; 10 µM -15.6% | [6]; 10 µM 2.26% | [7]; 10 µM -29.9% | [8]; 10 µM -47.9% | [9]; 10 µM -30.6% | [12]; 10 µM -2.85% | [17]; 10 µM -15.7% | [18]; 10 µM 6.91% | [19]; 10 µM -6.16%
inactive: [2]; 10 µM 30.6% | [4]; 10 µM 34.2% | [10]; 10 µM 24.9% | [11]; 10 µM 35.8% | [13]; 10 µM 24% | [14]; 10 µM 25% | [15]; 10 µM 29% | [16]; 10 µM 54.8% | [20]; 10 µM 29.5%

COc1ccc2c(C)cc(N/N=C/c3sccc3C)nc2c1
active: [17]; 100 µM -100%

CN1CCN(c2ccc3nc(-c4ccc5nc(-c6ccc(O)cc6)[nH]c5c4)[nH]c3c2)CC1
inactive: [1]; 10 µM 84.5% | [2]; 10 µM 50.2% | [3]; 10 µM 37.9% | [4]; 10 µM 121% | [5]; 10 µM 37.3% | [6]; 10 µM 82.9% | [7]; 10 µM 96.3% | [8]; 10 µM 77% | [9]; 10 µM 113% | [10]; 10 µM 94.3% | [11]; 10 µM 82.1% | [12]; 10 µM 54.9% | [13]; 10 µM 106% | [14]; 10 µM 87.5% | [15]; 10 µM 69.7% | [17]; 10 µM 39.5% | [18]; 10 µM 93.9% | [19]; 10 µM 108% | [20]; 10 µM 105%
active: [16]; 10 µM -19.3%

O=c1[nH]cc(F)c(=O)[nH]1
active: [8]; 10 µM -0.0094% and -4.58% | [8]; 25 µM -19.6%
inactive: [1]; 10 µM 57.4% and 65.3% | [1]; 25 µM 35.5% | [1]; 50 µM 20.5% | [2]; 10 µM 64.6% and 69.4% | [2]; 25 µM 42.3% | [2]; 50 µM 41.5% | [3]; 10 µM 53.1% and 69.9% | [3]; 25 µM 58.2% | [3]; 50 µM 53.7% | [4]; 10 µM 96.2% and 84.6% | [4]; 25 µM 78.1% | [4]; 50 µM 77.2% | [5]; 10 µM 63.4% and 10.7% | [5]; 25 µM 34.3% | [5]; 50 µM 54.4% | [6]; 10 µM 81.3% and 91.9% | [6]; 25 µM 59% | [6]; 50 µM 47.7% | [7]; 10 µM 77% and 100% | [7]; 25 µM 69.1% | [7]; 50 µM 90.5% | [8]; 50 µM 22.8% | [9]; 10 µM 73.1% and 22.6% | [9]; 25 µM 19.5% | [9]; 50 µM 53.5% | [10]; 10 µM 48.1% and 51.4% | [10]; 25 µM 26.5% | [10]; 50 µM 37.8% | [11]; 10 µM 43.6% and 42.6% | [11]; 25 µM 27.1% | [11]; 50 µM 31.4% | [12]; 10 µM 73.5% and 90.2% | [12]; 25 µM 65.9% | [12]; 50 µM 63.8% | [13]; 10 µM 75.7% and 83.3% | [13]; 25 µM 65.9% | [13]; 50 µM 66.7% | [14]; 10 µM 74.7% and 78.7% | [14]; 25 µM 50.3% | [14]; 50 µM 61.1% | [15]; 10 µM 73.6% and 75.1% | [15]; 25 µM 58.2% | [15]; 50 µM 64.8% | [16]; 25 µM 33.7% | [16]; 50 µM 59.5% | [17]; 10 µM 51.9% and 48.4% | [17]; 25 µM 39.7% | [17]; 50 µM 54% | [18]; 10 µM 41.7% and 51% | [18]; 25 µM 30.4% | [18]; 50 µM 35.7% | [19]; 10 µM 71.4% and 106% | [19]; 25 µM 95.5% | [19]; 50 µM 73% | [20]; 10 µM 74.3% and 82.4% | [20]; 25 µM 58.4% | [20]; 50 µM 62.8%
45.5% (inactive) and -28.2% (active): [16]; 10 µM
